# Screening results (PubChem BioAssay)
# Pf Dd2 inh – qHTS Primary assay for Inhibitors of Plasmodium falciparum Dd2 growth in vitro. P. falciparum Dd2 growth, SYBR Green, 72 h. Potency, µM (top dose mostly 28.9 µM), inactives show top-dose activity, negative = inhibition, most hits filed as inhibitors. 120,000 compounds, 4.3% hits. AID 1347417, 2020; active = well fitted inhibition curve with a large enough effect;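 note: plate controls were DMSO vehicle for no effect and reference drug for full effect; nearly all actives have a fitted effect of over 65% in size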
#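 Readout: SYBR Green fluorescence, 485 nm excitation, 535 nm emission, after ~16 h lysis at 37C. Before that, Dd2-infected red cells (2.5% hematocrit) grew 72 h with compound, 29 uM top final concentration.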
# * marks the source's active call; other numbers are inactive results; i = inactive; [ ] = remark or other dose. Many of the other results were omitted from the sample, so hits are more common in it than they were. Potency is the fitted concentration of half-maximal effect.
SMILES,Pf Dd2 inh
CCNC(=O)C1C(c2cccc(NC(=O)c3ccccc3)c2)OC(=O)N1Cc1ccc(F)cc1 (stereo not given),i
C=C[C@H]1CN2CC[C@H]1C[C@@H]2CNS(C)(=O)=O,-13%[44.1 µM]
CC(=O)N1Cc2ccccc2CC2(CCN(Cc3cccnc3)C2)C1 (stereo not given),-12%
O=C(Cn1ccn2nc(-c3ccc(F)cc3)c(CO)c2c1=O)Nc1ccc(F)c(Cl)c1,-14%
CN1Cc2nc(-c3ccc4c(c3)OCO4)ccc2OCC1=O,-15%[44.1 µM]
O=C1NCCOCCCN(S(=O)(=O)c2ccc3c(c2)CCC3)[C@H]2CCCC[C@@H]12,i
O=C1CC(NS(=O)(=O)N2CCCC2)CN1Cc1ccc(F)cc1 (stereo not given),-13%
CNC(=O)N1C[C@@H](CN(C)C)[C@H](NS(=O)(=O)c2cc(F)ccc2C)C1,-9%
Cc1onc(C(=O)N2CCCC(Cc3nncn3Cc3ccccc3)C2)c1Cn1cc(Cl)cn1 (stereo not given),i
COc1ccc(C2(C(=O)N3CCC(CC(=O)NC4CC4)C3)CC2)cc1 (stereo not given),26%
CCC(c1ccccc1)N1Cc2cc(NS(=O)(=O)c3ccc(Cl)cc3)ccc2OC(C)C1=O (stereo not given),-15%
COc1ccc(/C=C/C(=O)Nc2nc3n(n2)C(c2ccc(F)cc2)C=C(c2ccccc2)N3)cc1 (stereo not given),8.9µM*
COc1ccc(C(=O)N2C[C@@H](CO)[C@H](c3ccncc3)C2)c(OC)c1,10%
COc1ccc(Nc2cnc3ccc(N4CCOCC4)nn23)cn1,i
CCCC(=O)N1Cc2ccccc2CC2(CCN(Cc3ccc(NC(C)=O)cc3)C2)C1 (stereo not given),-27%
O=C(c1ccc(C(F)(F)F)cc1)N1CCC2(CC1)C(=O)Nc1ccccc12,-3%
COc1cccc(C(=O)c2sc(Nc3ccc(C)cc3C)c(S(=O)(=O)c3ccccc3)c2N)c1,10µM*
O=C(C1CC(=O)N(c2n[nH]c3cc(Br)ccc23)C1)N1CCCC1 (stereo not given),-3%
CCC(=O)N1CCC(Cc2nc(-c3ccccc3)n[nH]2)CC1,-27%
COC(=O)c1cc(CN2CCCC3(CCNC3)C2)ccc1O (stereo not given),-17%
O=C(NCC(c1cccnc1)N1CCOCC1)C(=O)Nc1ccc(Cl)cc1 (stereo not given),-14%
Cc1cc(C(=O)N2CCC(c3nc(-c4ccccc4)no3)C2)n[nH]1 (stereo not given),i
CNC(=O)c1noc([C@@H]2CC(F)(F)CN2Cc2cn(C)nc2C)n1,33%
O=C(C[C@@H]1CCNC[C@@H]1Cc1cc(-c2ccccc2)on1)NCc1cccs1,0%[44.1 µM]
O=C(c1ccc(C(F)(F)F)cc1)N1CCCC2(CC(c3ccccc3)=NO2)C1 (stereo not given),8%
SMILES,Pf Dd2 inh
CC(C)OCCCNC(=O)c1ccc(CSc2nc3cccnc3n2Cc2ccccc2)cc1,i
Cc1cc(C(=O)N2CCCC2c2nc(CCOCC3CCCC3)no2)nn1C (stereo not given),-19%
Cc1ccc(-c2cn3c(n2)N(C(=O)c2cnn4cccnc24)CCC3)cc1,-6%
COc1cc(F)cc(-c2ncc3c(n2)OCCN(C)C3=O)c1,i
O=C(NC1CCCc2c1[nH]c1ccccc21)c1ccccn1 (stereo not given),-20%
Cc1ccc(NC(=O)C(=O)NCC(c2cccnc2)N2CCN(Cc3ccccc3)CC2)cc1Cl (stereo not given),3.5µM*
C#CCN(C)C(=O)[C@@H]1CCCN1[C@@H](C(=O)NC)c1ccc(OC)cc1,0%[44.1 µM]
Cc1ccc(-c2nc3cccc(C)n3c2Nc2ccc3c(c2)OCO3)o1,-17%
O=C(NC1CCCCC1)[C@@H]1C[C@@H](O)CN1C1CCN(C(=O)c2ccsc2)CC1,-14%
O=C(NC1CCCCC1)N[C@@H]1C=C(C(=O)N[C@H]2CCCNC2=O)C[C@@H](O)[C@@H]1O,8%[44.1 µM]
CCCNC(=O)CC1CCCN(c2cnn(CC3CC3)c(=O)c2)C1 (stereo not given),-3%
O=C(c1ccoc1)N1CC[C@@H](c2ccc3ccccc3c2)[C@H](O)C1,-12%
CCn1nc(CC(C)C)cc1C(=O)N1C[C@@H](NC(C)=O)[C@H](C(C)C)C1,-3%
Cc1ccsc1CN1CCOc2ccc(C(=O)NCc3ccccc3F)cc2C1,i
Cn1c(CCNC(=O)C2Cn3cccc3C(=O)N2)nc2ccccc21 (stereo not given),13%
CCCN(CC1CCOC1)S(=O)(=O)c1ccc(Cl)cc1C (stereo not given),20%[5.79 µM]
Cc1noc2ncnc(N3CCC4(CC3)CC(c3ccccc3)CN(C)C4)c12 (stereo not given),11µM*
CC(C)N1CC2CCC(C1)N2Cc1ccc(-c2ccsc2)cc1,11µM*
O=C(NCc1ccncc1)c1ccc2c(c1)OCCN(c1cccc(OC(F)(F)F)c1)C2,i
CC1=C[C@@H](CN2CCN(CCO)CC2)[C@H](C(C)C)C[C@H]1Cc1nnc(-c2ccc([N+](=O)[O-])cc2)o1,2.5µM*
CN1C(=O)CC(C(=O)O)C12CCN(Cc1cnc(CC3CCCC3)[nH]1)CC2 (stereo not given),10%
O=C(Nc1cccc(Cl)c1F)N1CCC(OC2CCN(Cc3ccccc3)CC2)CC1,6.3µM*
Cc1ccnc(NC(c2ccccc2F)c2ccc3cccnc3c2O)c1 (stereo not given),6.3µM*
CCc1cc(=O)n(CC(=O)N2CCN(c3ccccc3OC)CC2)c(-c2ccccc2)n1,-22%
COc1ccc(C(=O)NC2CCN(C(=O)c3cc4c(=O)[nH]c(C)cn4n3)CC2)c(C)c1,-20%
SMILES,Pf Dd2 inh
Cc1ccccc1-c1cnc2n[nH]c(-c3ccccc3)c2n1,i
COc1cccc([C@@H]2Nc3ccc(C(=O)O)cc3[C@@H]3C=CC[C@@H]32)c1OC,2%
O=C(Nc1ccc2c(c1)OCCO2)N1CCC(Cc2nc(-c3cccnc3)n[nH]2)C1 (stereo not given),3.5µM*
Cn1cnc2cc(-c3cccc4[nH]ncc34)cc(C(=O)NCc3cccnc3)c21,i
COC1CN(c2cccc(F)c2)C12CCN(C(=O)c1ccnn1C)CC2 (stereo not given),15%
C=CCN(C)C[C@H]1CN2CC[C@H]1C[C@@H]2CNS(=O)(=O)c1ccc(C)cc1,11µM*
CCCc1ccc(C(=O)N2C[C@@H](CN(C)C)[C@@H](CO)C2)cc1,-12%
CN1C[C@@H](NC(=O)c2ccc(F)cc2)C[C@H]1c1nc(-c2cncnc2)no1,i
COc1cccc2c1OCCCN(Cc1nnc(-c3ccccc3)o1)C2,-11%
COc1cc(Cl)ccc1C(=O)N1CC(F)(F)C[C@H]1c1nnc(C)o1,i
CCc1cnc(N2CCC3(CC2)C(=O)Nc2cc(OCc4ccccc4)c(OC)cc23)nc1,-14%
COc1ccc(CCNC(=O)c2ccc3c(c2)N(Cc2cccc(Cl)c2)C(=O)CS3)cc1OC,-4%
Nc1c(C(=O)Nc2ccccc2Cl)nnn1Cc1cccc(Cl)c1,7.1µM*
CCN(CC)C[C@H]1CN2CC[C@H]1C[C@@H]2CNS(=O)(=O)c1ccc(Cl)cc1,-15%[44.1 µM]
Cn1nc(-c2ccc3ccccc3c2)cc1[C@H]1CN2CC[C@H]1C[C@@H]2COC(=O)Nc1ccccc1,-24%
Fc1cccc(CN2CCC(Cc3nc(-c4ccccc4)n[nH]3)C2)c1 (stereo not given),3.5µM*
CCOC(=O)c1c(NC(=O)CSc2cn(CCNC(=O)c3ccccc3F)c3ccccc23)sc2c1CCCC2,-28%
O=C(CCn1ccc(=O)[nH]c1=O)N[C@H](c1ccccn1)C1CC(O)C1 (stereo not given in full),-14%
CC(C)C1CN(C(=O)CNC(=O)N(C)C)CCCN1Cc1ccc(F)cc1 (stereo not given),-19%
